FEN1 inh = human FEN1 inhibition; 0.35% of 390,000 active; Recombinant FEN1 flap cleavage, fluorescence, 15 min; Potency, µM (titrated, usually from 114 µM), inactives show at the top dose activity change, negative = inhibition, actives largely listed as inhibitors; P39748; note: potency is the fitted concentration of half-maximal effect; nearly all actives have a fitted effect of over 65% in size
Target sequence (P39748 whole entry, looked up): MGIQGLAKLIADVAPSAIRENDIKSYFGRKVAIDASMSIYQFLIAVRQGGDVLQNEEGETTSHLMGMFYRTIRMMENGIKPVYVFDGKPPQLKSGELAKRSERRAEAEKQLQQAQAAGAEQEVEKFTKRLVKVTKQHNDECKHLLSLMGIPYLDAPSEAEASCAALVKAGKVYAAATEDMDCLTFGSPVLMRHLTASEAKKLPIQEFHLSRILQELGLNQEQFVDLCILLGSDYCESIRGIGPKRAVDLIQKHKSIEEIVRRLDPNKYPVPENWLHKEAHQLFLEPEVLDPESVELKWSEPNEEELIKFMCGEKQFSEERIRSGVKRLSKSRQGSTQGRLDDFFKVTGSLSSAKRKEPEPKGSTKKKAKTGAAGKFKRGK
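In this screen, 50 nM flap DNA substrate was added to 10 nM FEN1 pretreated with compound for 15 min at room temperature; cleavage was followed with reads at 0 and 15 min, and Hill fitting gave concentration–response parameters.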
Tb PFK block = inhibitors of T. brucei phosphofructokinase. 0.17% of 330,000 active. AID 485367. O15648. T. brucei PFK, ADP-Glo luminescence. Potency, µM (doses to about 57.5 µM), without a hit: at the top dose activity, negative = inhibition, most hits filed as inhibitors;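 note: potency is the fitted concentration of half-maximal effect; 0% = uninhibited 1x PFK enzyme wells and -100% = no-enzyme wells; nearly all actives have a fitted effect of over 60% in size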
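ADP-Glo luminescence quantified ADP after 45 min at room temperature, with 1.25 nM T. brucei PFK, 0.1 mM ATP and 0.5 mM fructose-6-phosphate in pH 8.0 TEA buffer. qHTS titrations up to 57 µM; curves classified by quality.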
TDP1 inh = blocks human tyrosyl-DNA phosphodiesterase 1. Q9NUW8. Potency, µM (doses to about 130 µM), for the others: at the top dose activity change, negative = inhibition, hits mostly inhibitors. recombinant TDP1, AlphaScreen DNA substrate cleavage. 0.28% of 350,000 active; note: potency is the fitted concentration of half-maximal effect; nearly all actives have a fitted effect of over 40% in size
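Recombinant E. coli-expressed Tdp1 (1 nM) preincubated with compound 15 min at RT, then 5'-biotin/3'-phosphotyrosine-FITC DNA substrate (15 nM) added for 5 min. AlphaScreen beads (10 ug/ml) added, 10 min RT; tyrosine-FITC cleavage read as signal loss.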
Tb PGK inh = blocks T. brucei phosphoglycerate kinase | PGK/GAPDH coupled, Kinase-Glo luminescence, 60 min | Potency, µM (highest dose often 57.5 µM), inactives show top-dose activity change, negative = inhibition, most hits filed as inhibitors | 0.043% of 380,000 active; note: potency is the fitted concentration of half-maximal effect; nearly all actives have a fitted effect of over 60% in size
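Luminescent ATP detection (Kinase-Glo Plus) follows a 60-minute room-temperature incubation, with wells lacking PGK as controls. Buffer: 100 mM TEA (pH 7.6), 5 mM MgCl2, 0.01% Tween-20. Coupling enzyme GAPDH (100 nM final) supplies unstable 1,3-BPG in-well.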
WRN helicase inh = blocks human WRN helicase; Q14191; WRN helicase unwinding, fluorescent forked duplex, kinetic; Potency, µM (highest dose often 114 µM), inactives show at the highest dose activity change, negative = inhibition, hits mostly inhibitors; 0.46% of 360,000 active; AID 651768; note: potency is the fitted concentration of half-maximal effect; nearly all actives have a fitted effect of over 55% in size
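WRN at 20 nM final was preincubated with compound for 15 min at room temperature; reaction started with 100 nM forked duplex oligonucleotide carrying fluorophore and quencher plus 2 mM ATP (final). Unwinding followed kinetically by red fluorescence (ex 525/em 598 nm).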
PI5P4Ka inh = inhibitors of human PI5P4K alpha | P48426 | PI5P4Kalpha enzyme, ADP-Glo luminescence, 60 min; stronger effect = lower value | max response, % | 1.2% of 330,000 active; active = max response of -50% or lower; inconclusive = between -30% and -50%; inactive = -30% or higher; note: value at the top dose of about 77 µM
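Compounds were pin-transferred onto PI5P4Kalpha and substrate in HEPES pH 7.4 buffer with EGTA, CHAPS and 5% DMSO. ATP (5 microM final) started the reaction, which ran 60 minutes at room temperature before ADP-Glo detection.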
* marks the source's active call; other numbers are inactive results; i = inactive; ? = inconclusive; nt = no result given; [ ] = another dose, or the depositor's remark. Hits are enriched below; roughly 1.5% of the tested compounds scored in any of these assays. Unless noted, calls come from the whole dose curve; as a rule, active = well fitted curve in the direction sought with a large enough effect; inconclusive = small, poorly fitted or top-dose-only effect, or another doubt; inactive = no such curve, though single readings can be large; an effect the other way counts as inactive or inconclusive. Unless noted, % is set by controls: 0 for no effect and ±100 for the full control effect.

SMILES | FEN1 inh | Tb PFK block | TDP1 inh | Tb PGK inh | WRN helicase inh | PI5P4Ka inh
CCCCCn1ncc2c3sc(C)cc3n(C)c2c1=O | nt | nt | -8.2% | nt | nt | nt
N/C(Cc1ccc([N+](=O)[O-])cc1)=N\OC(=O)COc1ccccc1Cl | -2.9% | 2.7% | 5.1% | i | -22.4% | -59.4*
CN(C)C/C=C/C(=O)Nc1cccc(-c2c[nH]c3ncnc(Oc4ccc(NC(=O)CC(=O)Nc5ccc(F)cc5)cc4F)c23)c1 | -9.2% | 9.6% | 5.9% | i | -2.0% | -50.3*
Cc1noc(C)c1-c1ccc2ncnc(NCc3cccc(C(F)(F)F)c3)c2c1 | nt | nt | 2.6% | nt | nt | nt
CN(C)CCNc1ncnc2c1ncn2[C@H]1CN(Cc2ccc(-c3ccccc3)cc2)C[C@@H](CO)O1 | nt | nt | nt | nt | 29.7% | -6.1
CC(=O)N1CCC2(CC1)OC(=O)C(C)=C2C(=O)Nc1cccc(Cl)c1C | -6.2% | nt | -6.2% | 9.8% | nt | nt
CC1=C(C(=O)OCc2ccccc2)C(c2ccc3ccccc3c2)NC(=O)N1CCCC(=O)O (centres undefined) | 4.4% | -0.8% | nt | -9.8% | 3.4% | -101.3*
Cc1ccc(-c2c(C(=O)N/N=C/c3cccnc3)nnn2-c2nonc2N)cc1 | 12.4% | -0.4% | 0.6% | -3.0% | -0.7% | 0.6
CC(/C=C/c1ccco1)=N/NC(=O)Cc1cccs1 | -12.6% | 1.8% | 3.1% | -4.4% | ? | -52.0*
CCCCn1c(N)c(N(CCOC)C(=O)c2cc(-c3ccc(OC)c(OC)c3)nc3ccccc23)c(=O)[nH]c1=O | -9.4% | 3.4% | -0.2% | -2.0% | -3.9% | -1.0
O=C(NNc1cc(Br)c(O)c(Br)c1)c1ccccc1 | ? | -1.9% | 5.0% | -3.2% | -30.1%[57.1 µM] | -90.6*
O=C(NN(C(=O)c1ccccc1)c1ccccc1)c1ccccc1 | -3.1% | ? | 70.8µM* | ? | ? | 0.0
CC(C)(C)n1ncc2c(=O)n(Cc3ccc(OC(F)(F)F)cc3)cnc21 | -23.2% | nt | nt | nt | nt | nt
O=S(=O)(c1ccc2ncsc2c1)N1CCN(c2nc(-c3cccs3)nc3ccccc23)CC1 | -11.4% | nt | 0.6% | nt | nt | nt
O=C(NCCCCN1CCN(c2cccc(Cl)c2Cl)CC1)c1ccc2c(c1)Cc1ccccc1-2 | nt | nt | 3.6% | nt | nt | nt
Cc1ccc(CSc2nnc(SCC(=O)N/N=C/c3c[nH]c4ccccc34)s2)cc1 | ? | -0.7% | 6.31µM* | ? | ? | -27.0
O=C(O)Cc1nnc(-c2cc3ccccc3[nH]2)s1 | nt | nt | 0.2% | nt | nt | nt
NNC(=O)c1cc2ccccc2cc1O | -2.8% | 9.5% | 6.9% | -9.4% | -8.1% | -52.4*
CC(C)(C)n1ncc2c(=O)n(Cc3cccc(Cl)c3Cl)cnc21 | -3.7% | nt | nt | nt | nt | nt
O=C1c2ccccc2C(=O)N1c1ncccc1O | nt | nt | 0.2% | nt | nt | nt
O=C(CN1C(=O)N/C(=C\c2ccccc2OCc2ccc(C(=O)O)cc2)C1=O)Nc1ccc(F)cc1 | -28.3% | -7.5% | 7.8%[0.0935 µM] | -11.2% | -19.5% | -13.3
Cn1c(SCC(=O)c2ccc(-c3ccccc3)cc2)nnc1-c1ccco1 | 2.4% | -26.3% | 0.0% | 0.6% | -11.0% | -61.7*
c1nc(SSc2ncnc3nc[nH]c23)c2[nH]cnc2n1 | 1.1% | nt | nt | -12.1% | 39.8µM* | -80.4*
Cc1cnc2ccccc2c1/C=C/c1ccc(N(C)C)cc1 | -22.6% | nt | nt | nt | nt | nt
O=C(Nc1cccc(N=Cc2cc(Cl)cc(Br)c2O)c1)c1ccco1 | -17.4% | -1.3% | 5.6% | -7.6% | ? | -54.7*
CCCCCCNC(=O)CCCCCNS(=O)(=O)c1ccc(Br)cc1 | -2.1% | -8.0% | -2.6% | -2.2% | 6.3% | 13.2
